The record followed here is PubChem BioAssay AID504577 (NMMLSC, 2011).

Out of some 350,000 compounds screened, about 1,300 (0.37%) were called active. This is one part of a sample in which actives are shown more often than they occur. Values without a mark were called inactive. No stated cut-off is given here; in the data, active means response mostly above about 7.3% (no sharp cut-off); inactive means mostly below about 5.4%.

The nature of this assay: regulators of yeast V-ATPase proton pumping, primary screen, pHLuorin cytosolic pH fluorescence (AID 504577). Further: actives read high. The following applies: S. cerevisiae, at 10 µM, stronger effect = higher value.
Turning to `Cc1ccc(S(=O)(=O)/N=C(/Nc2ccc3[nH]c(=O)[nH]c3c2)c2ccccc2)cc1`, the response is -2.11%.
In the case of `COc1ccc(Cl)cc1N(CC(=O)N1CCCCC1)S(C)(=O)=O` it was 0.69%; in that of `Nn1c(SCc2ccccc2)nnc1C1CCCCC1`, -2.46%; in that of `CN(c1ccccn1)c1ncnc2[nH]ncc12`, 15.2% (active).
In the case of `COc1ccc(N2C(=O)C(CC(=O)Nc3ccccc3)N(Cc3ccc(OC)c(OC)c3)C2=O)cc1` (stereo unspecified) it was 0.01%; in that of `CCN(CC)C(=O)C1=C(C)N(Cc2ccc(OC)cc2)C(=O)C(CC(=O)NCCCCc2ccccc2)C1` (stereo unspecified), 2.59%.
In the case of `O=C(COc1ncnc2c(Cl)cc(Cl)cc12)N1CCN(S(=O)(=O)c2ccccc2)CC1` it was 2.02%.
As to `COc1ccc(C(=O)NC2CC2)cc1OC1CCN(Cc2ccc(SC)cc2)CC1`, the response is -0.55%.
To `CC(NC(=O)C1CCCN(S(=O)(=O)c2ccc(-n3cnnn3)cc2)C1)c1ccc(F)cc1` (stereo unspecified) belongs 0.08%; to `CCC(C)[C@H](NC(=O)N1CCn2c1nc1ccccc12)C(=O)NCc1ccc(OC)cc1` (stereo partly specified), 4.62%.
To `COc1ccc(Cc2nnc(NC(=O)c3cc(OC)c(OC)c(OC)c3)s2)cc1OC` belongs -0.03%; to `COC(=O)c1c(-c2ccc(C)cc2)csc1N`, 6.85% (active); to `NS(=O)(=O)c1ccc(CCNC(=O)c2ccc([N+](=O)[O-])cc2[N+](=O)[O-])cc1`, 0.09%.
In the case of `CC1CCCCN1S(=O)(=O)c1ccc(S(=O)(=O)N(CC(=O)Nc2ccccc2)Cc2cccs2)cc1` (stereo unspecified) it was 2.49%.
Take `Cc1cc(C)n(CC(=O)Nc2ccc([N+](=O)[O-])cc2)n1`: the response is -0.28%.
Take `CCOc1ccc(C(=O)CCC(=O)Nc2ccncc2)cc1`: the response was 1.62%.
In the case of `CC1=NN(c2ccc(Cl)c(C(=O)O)c2)C(=O)/C1=C/c1ccc(-c2ccccc2[N+](=O)[O-])o1` it was 240% (active); in that of `O=C(O)CC12CC3CC(C1)CC(n1ncc(NCc4ccc(F)cc4)c(Cl)c1=O)(C3)C2`, 1.78%.
In the case of `CCc1nnc(NC(=O)c2cccc(S(=O)(=O)N(C)c3ccc(OC)cc3)c2)s1` it was 3.85%.
In the case of `O=C(OCCN1C(=O)c2ccccc2C1=O)Oc1ccccc1` it was -2.47%; in that of `Cc1occc1C(=O)Nc1nnc(C2CCCCC2)s1`, 10% (active); in that of `CCN(CC)CC(=O)Nc1nn(-c2ccccc2)nc1C(N)=O`, 6.52%.
As for `O=C(Nc1ccc(S(=O)(=O)Nc2nccs2)cc1)c1cc(-c2ccncc2)nc2ccccc12`, the response was 2.45%.
In the case of `COc1ccc(C(=O)N2CCCCC2C(=O)Nc2ccc(-n3nc(C)cc3C)cc2)o1` (stereo unspecified) it was -0.42%; in that of `CCC(C)NC(=O)c1ccc(NC(=O)CC2SC(N3CCCCC3)=NC2=O)cc1` (stereo unspecified), 1.4%; in that of `OC1CN=C2Sc3ccccc3N2C1` (stereo unspecified), 3.08%.
In the case of `COc1ccc(/C=N/NC(=O)c2cccc(C(F)(F)F)c2)cc1` it was 13.1% (active).
In the case of `Cc1cc(C#N)c(SCC(N)=O)nc1-c1ccc(F)cc1` it was 1.45%; in that of `O=C(C1=C[C@H](c2ccc(C(F)(F)F)cc2)C[C@H](OCc2ccc(CO)cc2)O1)N1CCN(Cc2ccccc2)CC1`, 3.16%.
Take `Cc1ccc2nc(SCC(=O)NC3CCCC3)[nH]c2c1`: the response was 1.94%.
To `C=C(C)CNc1cc(S(=O)(=O)N2CCOCC2)ccc1Oc1ccccc1` belongs 1.92%; to `O=C(CSc1nc2ccccc2c(=O)n1CCCO)N1CCc2ccccc21`, 1.92%.
Consider `COc1ccc(N2CCN(C(=O)CNC(=O)c3ccc(C(C)(C)C)cc3)CC2)cc1`, for which the response is 13.9% (active).
To `O=C(COC(=O)CCCNC(=O)c1ccc(Cl)cc1)Nc1cc(Cl)ccc1Cl` belongs -2.06%.
To `CCN(CC)CCN(C(=O)c1cccc([N+](=O)[O-])c1)c1nc2ccc(OC)cc2s1` belongs -1.21%.
In the case of `CC(C)(C)OC(=O)N1CCC(C(=O)NNC(=O)c2ccc(Cl)cc2Cl)CC1` it was 1.22%; in that of `Cc1cc(C(=O)Nc2nnc(C3CC3)s2)c(C)s1`, 3.66%.
Take `O=C(Nc1ccncc1)c1cc(-c2ccccn2)nc2ccc(Br)cc12`: the response is 0.9%.
Consider `CCOc1ccc(-n2c(SCC(=O)Nc3cc(C(=O)O)ccc3Cl)nc3ccccc3c2=O)cc1`, for which the response was 2.47%.
For the molecule `CCCc1cc(=O)[nH]c(SCc2cc(=O)oc3c(C)c(C)ccc23)n1`, the response was -2.17%.
In the case of `Cc1scc(C(=O)NNC(=S)NCc2ccccc2)c1C` it was 1.7%.
With `CC1(C)COC(c2cccn2Cc2ccccc2Cl)=N1`, the response is -1.9%.
In the case of `O=C(CCn1nnnc1CN1CCOCC1)N1CCC(c2ccccc2Cl)C1` (stereo unspecified) it was 3.42%; in that of `CCOc1ccc(CCNC(=O)C2=C(C)C(=O)OC23CCC(C)CC3)cc1OCC` (stereo unspecified), 11.3% (active); in that of `COc1cc(C2c3cc4c(cc3C(O)C3COC(=O)C23)OCO4)cc(OC)c1OC` (stereo unspecified), 1.36%.
In the case of `COc1ccc(S(=O)(=O)N2CCOC23CCN(S(=O)(=O)c2ccc([N+](=O)[O-])cc2)CC3)cc1` it was 1.58%.
`COc1ccc(OC)c(CNC(=O)CCc2nc(-c3cccs3)no2)c1`: the response was -0.51%.
For `Cc1cc(=O)n2nc(N3CCCC3C(=O)NCCCN3CC(C)CC(C)C3)sc2n1` (stereo unspecified), the response is -2.96%.
In the case of `Cc1cc(C(F)(F)F)nn1CC(=O)N1CCCC1` it was 6.02%.
In the case of `COc1ccc2nc(N3CCN(C(=O)c4ccc([N+](=O)[O-])o4)CC3)sc2c1` it was 27.1% (active); in that of `CCOC(=O)N1CCN(C(=O)c2n[nH]c(=O)c3ccccc23)CC1`, -1.18%.
In the case of `COc1ccc(C(CNC(=O)c2ccc(OCc3cscn3)cc2)N2CCCC2)cc1` (stereo unspecified) it was 2.42%; in that of `Cc1cc(OC(=O)c2ccc(OC(C)C)cc2)c([N+](=O)[O-])c(=O)[nH]1`, 0.32%.
Regarding `O=C(CSc1nnc2ccc(-c3ccncc3)nn12)N1CCCCC1`, the response is 2.79%.
To `COc1cc(NC(=O)CSc2nnc3ccc(-c4ccncc4)nn23)cc(OC)c1` belongs -1.89%.
In the case of `COc1cc(CN2CCCC(C(=O)c3ccc(SC)cc3)C2)cc(Cl)c1O` (stereo unspecified) it was 13.8% (active); in that of `c1ccc(-c2nnc3n2NC(c2ccc4c(c2)OCO4)S3)cc1` (stereo unspecified), -3.32%; in that of `COc1cccc(N2CCN(C(=O)Nc3ccc4c(c3)NC(=O)CO4)CC2)c1`, 0.53%.
To `CCN(CCNC(=O)C1=C(C)C(=O)OC12CCC(C)CC2)c1ccccc1` (stereo unspecified) belongs 0.79%.
Consider `COc1cccc(OC)c1C(=O)N1CCN(Cc2ccccc2F)CC1`, for which the response is 0.6%.
In the case of `CC(=O)N1CCC(N(C(=O)Nc2ccc(Cl)cc2)C(C)C)CC1` it was 12.3% (active).
In the case of `Nc1nc(O)c(CC(=O)O)s1` it was 4.17%; in that of `c1ccc(CNc2ncnc3[nH]ncc23)cc1`, -0.7%; in that of `CC(=O)c1cccc(NC(=O)C2CCN(C(=O)c3ccccc3Cl)CC2)c1`, -3.34%.
In the case of `COc1ccc(N2C(=O)C(CC(=O)Nc3ccc(F)cc3)N(CCc3cccs3)C2=O)cc1` (stereo unspecified) it was -0.54%; in that of `CCCc1nnc(NC(=O)c2cc(OC)cc(OC)c2)s1`, 12.9% (active); in that of `COc1ccc(OCCn2ccnc2C)cc1`, 1.9%.
Regarding `COc1ccccc1C(=O)N1C(CC(=O)Nc2ccccc2C)C(=O)NC2CCCCC21` (stereo unspecified), the response was 9.51%.
For the molecule `Fc1cccc(CSc2nnc3ccc(-c4ccncc4)nn23)c1`, the response was 30.5% (active).
In the case of `CCOC(=O)CC1COCCN1C(=O)c1cc(COc2ccc(F)c(F)c2)on1` (stereo unspecified), the response was 0.12%.
As for `O=C(C[C@@H]1C/C=C\CCC(=O)OC[C@@H]2CCCN2C1=O)NCCO`, the response was -3.85%.
To `CCOC(=O)N1CCN(C(=O)Cn2cnc3ccccc3c2=O)CC1` belongs 1.97%; to `COC(=O)C(C)n1cnc2c(nnn2-c2ccc(F)cc2)c1=O` (stereo unspecified), 1.53%.
In the case of `Cc1ccnc(SCC(=O)Nc2cccc(S(=O)(=O)N3CCOCC3)c2)n1` it was 12.9% (active); in that of `O=C1NC(c2ccc(-c3ccccc3[N+](=O)[O-])o2)C(C(=O)c2ccc(Cl)cc2)C(O)(C(F)(F)F)N1` (stereo unspecified), -0.4%; in that of `O=C1Oc2ccccc2C(=O)/C1=C/c1ccccc1O`, 15.2% (active).
To `OCC(O)CN(c1ccccc1)c1ccccc1` (stereo unspecified) belongs 1.73%.
Take `CCOC(=O)C(C)n1cnc2c(nnn2-c2cccc(OC)c2)c1=O` (stereo unspecified): the response is 1.26%.
In the case of `COC(=O)c1ccccc1NC(=O)C1CCN(C(=O)N2CCOc3ccccc32)CC1` it was 4.95%; in that of `Cc1cc(OC(=O)c2ccccc2)c([N+](=O)[O-])c(=O)[nH]1`, 11.5% (active); in that of `O=C(Cc1ccccc1)NCC1OCCc2ccccc21` (stereo unspecified), 2.21%.
In the case of `O=C(O)c1ccc(-n2cccc2)cc1O` it was -0.56%.
On to `COC(=O)C(C)n1cnc2c(nnn2-c2cccc(Cl)c2)c1=O` (stereo unspecified), for which the response was 16.6% (active).
In the case of `CC(=O)NNC(=O)c1csc(Cc2c(Cl)sc3ccc(Cl)cc23)n1` it was -1.89%; in that of `Cc1nc2ccccc2c(=O)n1-c1ccc(NS(=O)(=O)c2ccc(F)cc2F)cc1`, 15.7% (active).
`COc1ccc(CCN2C(=O)N(c3ccc(OC)cc3)C(=O)C2CC(=O)Nc2ccc(OC)cc2)cc1` (stereo unspecified): the response is 9.93% (active).
With `CCCCn1c(N)c(N(CCOC)C(=O)c2oc3ccc(OC)cc3c2C)c(=O)[nH]c1=O`, the response was 0.93%.
In the case of `O=C(CSc1ccccc1)Nc1cccc(S(=O)(=O)N2CCOCC2)c1` it was 0.62%; in that of `CC1CCCCN1S(=O)(=O)c1ccc(C(=O)Nc2nnc(-c3cccs3)o2)cc1` (stereo unspecified), 11.2% (active).
To `C#CCOc1ccccc1/C=C1/C(=O)ON=C1C` belongs 3.98%.
To `Cc1ccc(S(=O)(=O)N(C)c2ccc(OCC(=O)NC3=NCCS3)cc2)cc1` belongs -1.26%.
